# Measured values published in PMC7862700, “An all-to-all approach to the identification of sequence-specific readers for epigenetic DNA modifications on cytosine”.
# Columns and labels:
# Experiment in all cases: DAPPL (digital affinity profiling via proximity ligation, sequencing); 10 mM Tris-HCl pH 7.5, 50 mM NaCl, 1 mM DTT, 4% glycerol, room temperature, 30 min; GST-TFs on glutathione beads, 16-mer random dsDNA library, 0.1% formaldehyde crosslink after washing; high values mean tight binding
# FEV = biological target: T1, FEV (Homo sapiens, UniProt Q99581 1-238); conditions: protein: recombinant; tags: N-terminal GST; dsDNA, one strand shown
# T1 sequence: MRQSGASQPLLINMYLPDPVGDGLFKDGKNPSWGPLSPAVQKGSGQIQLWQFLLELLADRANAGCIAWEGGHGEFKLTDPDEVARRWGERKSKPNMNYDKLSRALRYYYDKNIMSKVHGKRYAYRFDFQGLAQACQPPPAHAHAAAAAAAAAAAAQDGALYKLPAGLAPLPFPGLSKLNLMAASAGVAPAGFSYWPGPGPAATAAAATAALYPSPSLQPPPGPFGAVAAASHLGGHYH
# In short: (§1)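 Binding signal is each hexamer's read frequency for a factor divided by its frequency in the tag-only sample. The factors were GST-fused human transcription factors from yeast, captured on glutathione beads, DNA-barcoded and pooled with that sample. Pools were incubated with 200 nmole of a random double-stranded 16-mer DNA library in Tris/NaCl/DTT/glycerol buffer at room temperature for 30 min, then washed, crosslinked with 0.1% formaldehyde, proximity-ligated with BsaI/T4 ligase (1 h, 37 °C), PCR-amplified and sequenced on an Illumina NextSeq500.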
# ETV5 = ETV5 (Homo sapiens, UniProt P41161 1-510); conditions: protein: recombinant; tags: N-terminal GST; dsDNA, one strand shown
# In short: as §1
# HSF1 = HSF1 (Homo sapiens, UniProt Q00613 1-529); conditions: protein: recombinant; tags: N-terminal GST; chain copies: 3; dsDNA, one strand shown
# In short: as §1
# SPIC = biological target: T2, SPIC (Homo sapiens, UniProt Q8N5J4 1-248); conditions: protein: recombinant; tags: N-terminal GST; dsDNA, one strand shown
# T2 sequence: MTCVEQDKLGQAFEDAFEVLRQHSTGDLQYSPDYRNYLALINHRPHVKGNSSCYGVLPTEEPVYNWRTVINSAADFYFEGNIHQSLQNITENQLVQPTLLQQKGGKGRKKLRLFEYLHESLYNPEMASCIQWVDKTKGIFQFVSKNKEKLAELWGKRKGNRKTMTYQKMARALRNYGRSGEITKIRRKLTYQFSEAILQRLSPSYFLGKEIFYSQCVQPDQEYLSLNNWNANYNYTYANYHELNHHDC
# In short: as §1
# ELF4 = ELF4 (Homo sapiens, UniProt Q99607 1-663); conditions: protein: recombinant; tags: N-terminal GST; dsDNA, one strand shown
# In short: as §1
# ETV2 = biological target: T3, ETV2 (Homo sapiens, UniProt O00321 1-342); conditions: protein: recombinant; tags: N-terminal GST; dsDNA, one strand shown
# T3 sequence: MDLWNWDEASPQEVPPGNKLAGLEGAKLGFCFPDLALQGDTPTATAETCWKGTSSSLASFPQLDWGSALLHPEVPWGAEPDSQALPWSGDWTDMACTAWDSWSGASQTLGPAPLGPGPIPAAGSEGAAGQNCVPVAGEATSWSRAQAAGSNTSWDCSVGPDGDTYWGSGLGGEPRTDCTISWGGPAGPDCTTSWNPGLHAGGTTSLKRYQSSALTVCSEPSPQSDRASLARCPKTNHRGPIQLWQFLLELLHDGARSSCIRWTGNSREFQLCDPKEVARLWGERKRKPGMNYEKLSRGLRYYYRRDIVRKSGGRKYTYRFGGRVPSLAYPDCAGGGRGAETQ
# In short: as §1
# ELF3 = biological target: T4, ELF3 (Homo sapiens, UniProt P78545 1-371); conditions: protein: recombinant; tags: N-terminal GST; dsDNA, one strand shown
# T4 sequence: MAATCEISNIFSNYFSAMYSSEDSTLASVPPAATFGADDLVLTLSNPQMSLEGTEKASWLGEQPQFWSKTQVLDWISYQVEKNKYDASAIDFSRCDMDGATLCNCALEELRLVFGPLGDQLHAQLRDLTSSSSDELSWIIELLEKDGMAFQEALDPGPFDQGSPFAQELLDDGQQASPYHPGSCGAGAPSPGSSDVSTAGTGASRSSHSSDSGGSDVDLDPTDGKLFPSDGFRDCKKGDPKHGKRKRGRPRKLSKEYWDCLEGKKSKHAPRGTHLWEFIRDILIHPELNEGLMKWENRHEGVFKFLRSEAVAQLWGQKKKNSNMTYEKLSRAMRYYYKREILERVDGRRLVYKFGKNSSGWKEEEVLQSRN
# In short: as §1
# CRX = CRX (Homo sapiens, UniProt O43186 1-299); conditions: protein: recombinant; tags: N-terminal GST; dsDNA, one strand shown
# In short: as §1
# ETV1 = ETV1 (Homo sapiens, UniProt P50549 1-477); conditions: protein: recombinant; tags: N-terminal GST; dsDNA, one strand shown
# In short: as §1
# ERF = biological target: T5, ERF (Homo sapiens, UniProt P50548 1-548); conditions: protein: recombinant; tags: N-terminal GST; dsDNA, one strand shown
# T5 sequence: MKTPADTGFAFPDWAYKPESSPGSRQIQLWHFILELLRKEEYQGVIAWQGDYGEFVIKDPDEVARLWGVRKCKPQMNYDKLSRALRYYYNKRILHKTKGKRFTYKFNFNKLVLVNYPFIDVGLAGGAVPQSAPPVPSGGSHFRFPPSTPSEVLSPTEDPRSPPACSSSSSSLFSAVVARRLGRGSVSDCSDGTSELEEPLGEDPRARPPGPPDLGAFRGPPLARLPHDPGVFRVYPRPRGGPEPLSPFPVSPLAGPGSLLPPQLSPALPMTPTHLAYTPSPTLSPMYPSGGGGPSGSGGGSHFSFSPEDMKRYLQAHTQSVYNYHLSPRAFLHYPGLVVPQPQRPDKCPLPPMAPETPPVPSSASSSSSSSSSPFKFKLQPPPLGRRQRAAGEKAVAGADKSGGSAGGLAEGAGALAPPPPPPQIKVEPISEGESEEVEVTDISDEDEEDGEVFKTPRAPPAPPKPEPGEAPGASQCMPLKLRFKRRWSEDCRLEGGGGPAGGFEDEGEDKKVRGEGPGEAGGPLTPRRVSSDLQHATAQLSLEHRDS
# In short: as §1
# ETV3L = biological target: T6, ETV3L (Homo sapiens, UniProt Q6ZN32 1-361); conditions: protein: recombinant; tags: N-terminal GST; dsDNA, one strand shown
# T6 sequence: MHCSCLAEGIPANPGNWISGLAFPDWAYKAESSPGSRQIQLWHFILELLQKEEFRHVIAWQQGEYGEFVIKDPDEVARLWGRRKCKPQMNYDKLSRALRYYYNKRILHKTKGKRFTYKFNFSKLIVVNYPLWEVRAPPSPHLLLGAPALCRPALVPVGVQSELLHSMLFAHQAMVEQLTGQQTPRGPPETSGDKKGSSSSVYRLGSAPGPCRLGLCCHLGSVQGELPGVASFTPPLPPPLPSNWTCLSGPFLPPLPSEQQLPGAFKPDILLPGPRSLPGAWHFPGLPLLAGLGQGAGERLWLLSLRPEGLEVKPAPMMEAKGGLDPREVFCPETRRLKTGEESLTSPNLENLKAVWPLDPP
# In short: as §1
# ETS2 = biological target: T7, ETS2 (Homo sapiens, UniProt P15036 1-469); conditions: protein: recombinant; tags: N-terminal GST; dsDNA, one strand shown
# T7 sequence: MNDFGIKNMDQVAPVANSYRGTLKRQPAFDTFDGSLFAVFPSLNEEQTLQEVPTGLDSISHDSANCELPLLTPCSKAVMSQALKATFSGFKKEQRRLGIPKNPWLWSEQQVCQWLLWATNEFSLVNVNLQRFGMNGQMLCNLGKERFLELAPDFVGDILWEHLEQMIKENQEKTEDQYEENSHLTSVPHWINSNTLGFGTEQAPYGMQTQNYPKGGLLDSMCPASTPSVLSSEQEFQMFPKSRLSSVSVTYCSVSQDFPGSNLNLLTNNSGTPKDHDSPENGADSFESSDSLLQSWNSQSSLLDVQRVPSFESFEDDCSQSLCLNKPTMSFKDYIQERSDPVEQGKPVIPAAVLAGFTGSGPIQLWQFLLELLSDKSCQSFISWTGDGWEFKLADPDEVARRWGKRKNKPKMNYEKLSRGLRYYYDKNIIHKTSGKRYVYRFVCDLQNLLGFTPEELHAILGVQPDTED
# In short: as §1
# SPDEF = biological target: T8, SPDEF (Homo sapiens, UniProt O95238 1-335); conditions: protein: recombinant; tags: N-terminal GST; dsDNA, one strand shown
# T8 sequence: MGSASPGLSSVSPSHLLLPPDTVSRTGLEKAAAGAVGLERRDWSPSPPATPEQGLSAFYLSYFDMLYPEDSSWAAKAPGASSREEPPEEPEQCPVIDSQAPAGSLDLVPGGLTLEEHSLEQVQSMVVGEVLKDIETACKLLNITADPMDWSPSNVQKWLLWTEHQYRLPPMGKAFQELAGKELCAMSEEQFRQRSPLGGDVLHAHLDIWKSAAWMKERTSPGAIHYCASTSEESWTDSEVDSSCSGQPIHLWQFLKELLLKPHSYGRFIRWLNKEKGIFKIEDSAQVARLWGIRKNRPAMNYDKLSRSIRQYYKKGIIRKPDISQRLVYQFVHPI
# In short: as §1
# ETV7 = biological target: T9, ETV7 (Homo sapiens, UniProt Q9Y603 1-341); conditions: protein: recombinant; tags: N-terminal GST; dsDNA, one strand shown
# T9 sequence: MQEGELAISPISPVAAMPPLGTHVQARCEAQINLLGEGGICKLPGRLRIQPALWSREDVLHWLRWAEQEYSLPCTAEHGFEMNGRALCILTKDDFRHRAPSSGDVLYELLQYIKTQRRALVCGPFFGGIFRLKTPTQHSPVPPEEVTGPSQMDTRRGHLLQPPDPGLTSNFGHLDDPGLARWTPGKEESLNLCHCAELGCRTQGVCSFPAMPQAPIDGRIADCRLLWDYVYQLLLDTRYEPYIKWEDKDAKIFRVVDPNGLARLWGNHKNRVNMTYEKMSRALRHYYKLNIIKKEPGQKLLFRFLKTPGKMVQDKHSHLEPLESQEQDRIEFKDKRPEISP
# In short: as §1
# ETV3 = biological target: T10, ETV3 (Homo sapiens, UniProt P41162-2 1-143); conditions: protein: recombinant; tags: N-terminal GST; dsDNA, one strand shown
# T10 sequence: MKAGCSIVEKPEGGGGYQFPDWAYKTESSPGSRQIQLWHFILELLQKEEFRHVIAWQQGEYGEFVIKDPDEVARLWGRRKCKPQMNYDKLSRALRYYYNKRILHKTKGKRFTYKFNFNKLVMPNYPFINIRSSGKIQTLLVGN
# In short: as §1
# ETV6 = ETV6 (Homo sapiens, UniProt P41212 1-452); conditions: protein: recombinant; tags: N-terminal GST; dsDNA, one strand shown
# In short: as §1
# Chain of ETV6 (P41212 whole entry): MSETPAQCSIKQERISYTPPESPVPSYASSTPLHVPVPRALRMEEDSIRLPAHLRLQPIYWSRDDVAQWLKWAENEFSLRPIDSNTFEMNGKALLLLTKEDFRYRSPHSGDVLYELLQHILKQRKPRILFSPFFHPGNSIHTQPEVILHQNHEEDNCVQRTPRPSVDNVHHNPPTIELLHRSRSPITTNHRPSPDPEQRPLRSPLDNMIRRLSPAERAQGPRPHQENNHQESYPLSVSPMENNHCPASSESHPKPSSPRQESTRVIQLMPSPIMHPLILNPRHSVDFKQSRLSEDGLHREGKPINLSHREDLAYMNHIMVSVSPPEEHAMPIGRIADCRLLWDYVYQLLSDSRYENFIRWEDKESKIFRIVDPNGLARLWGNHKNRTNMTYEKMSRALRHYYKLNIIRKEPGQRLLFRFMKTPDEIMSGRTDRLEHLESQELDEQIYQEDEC
# Chain of CRX (O43186 whole entry): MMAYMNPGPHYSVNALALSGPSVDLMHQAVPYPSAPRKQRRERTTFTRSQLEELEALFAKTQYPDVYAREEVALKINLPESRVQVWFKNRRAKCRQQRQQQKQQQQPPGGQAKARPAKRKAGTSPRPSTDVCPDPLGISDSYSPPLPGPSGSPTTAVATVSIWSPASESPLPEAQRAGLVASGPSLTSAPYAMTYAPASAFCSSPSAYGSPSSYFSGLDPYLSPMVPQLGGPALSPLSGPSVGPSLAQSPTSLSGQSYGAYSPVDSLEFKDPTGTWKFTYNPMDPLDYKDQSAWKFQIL
# Chain of ELF4 (Q99607 whole entry): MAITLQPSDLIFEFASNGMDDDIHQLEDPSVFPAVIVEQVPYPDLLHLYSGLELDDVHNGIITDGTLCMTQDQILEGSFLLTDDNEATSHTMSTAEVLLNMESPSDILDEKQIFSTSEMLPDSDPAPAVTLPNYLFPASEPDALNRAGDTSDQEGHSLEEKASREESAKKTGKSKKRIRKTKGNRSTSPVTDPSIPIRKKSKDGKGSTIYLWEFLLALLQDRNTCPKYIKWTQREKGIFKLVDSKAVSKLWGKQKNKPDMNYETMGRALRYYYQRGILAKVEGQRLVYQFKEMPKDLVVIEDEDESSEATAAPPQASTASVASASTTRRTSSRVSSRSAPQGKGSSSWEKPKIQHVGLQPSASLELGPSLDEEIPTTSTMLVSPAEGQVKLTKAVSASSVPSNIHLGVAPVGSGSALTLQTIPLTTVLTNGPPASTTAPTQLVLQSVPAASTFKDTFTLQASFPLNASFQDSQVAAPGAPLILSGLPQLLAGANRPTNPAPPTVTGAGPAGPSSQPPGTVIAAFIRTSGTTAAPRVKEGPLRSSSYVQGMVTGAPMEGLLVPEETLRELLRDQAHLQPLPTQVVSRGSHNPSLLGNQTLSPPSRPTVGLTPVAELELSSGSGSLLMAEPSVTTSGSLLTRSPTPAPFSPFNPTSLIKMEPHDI
# Chain of ETV1 (P50549 whole entry): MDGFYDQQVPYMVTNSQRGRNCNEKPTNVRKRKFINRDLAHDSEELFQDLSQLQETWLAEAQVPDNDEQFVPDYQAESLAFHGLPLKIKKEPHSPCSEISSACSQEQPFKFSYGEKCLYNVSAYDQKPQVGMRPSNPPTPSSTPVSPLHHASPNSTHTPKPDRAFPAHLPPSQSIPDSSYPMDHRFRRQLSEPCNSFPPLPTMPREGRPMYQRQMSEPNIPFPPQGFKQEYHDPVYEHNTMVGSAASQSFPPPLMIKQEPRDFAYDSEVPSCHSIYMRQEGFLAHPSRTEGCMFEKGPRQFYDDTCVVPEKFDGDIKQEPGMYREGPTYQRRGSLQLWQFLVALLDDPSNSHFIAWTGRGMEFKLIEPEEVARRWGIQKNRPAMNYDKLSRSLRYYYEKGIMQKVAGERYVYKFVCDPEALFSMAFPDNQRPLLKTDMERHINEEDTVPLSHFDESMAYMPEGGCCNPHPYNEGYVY
# Chain of HSF1 (Q00613 whole entry): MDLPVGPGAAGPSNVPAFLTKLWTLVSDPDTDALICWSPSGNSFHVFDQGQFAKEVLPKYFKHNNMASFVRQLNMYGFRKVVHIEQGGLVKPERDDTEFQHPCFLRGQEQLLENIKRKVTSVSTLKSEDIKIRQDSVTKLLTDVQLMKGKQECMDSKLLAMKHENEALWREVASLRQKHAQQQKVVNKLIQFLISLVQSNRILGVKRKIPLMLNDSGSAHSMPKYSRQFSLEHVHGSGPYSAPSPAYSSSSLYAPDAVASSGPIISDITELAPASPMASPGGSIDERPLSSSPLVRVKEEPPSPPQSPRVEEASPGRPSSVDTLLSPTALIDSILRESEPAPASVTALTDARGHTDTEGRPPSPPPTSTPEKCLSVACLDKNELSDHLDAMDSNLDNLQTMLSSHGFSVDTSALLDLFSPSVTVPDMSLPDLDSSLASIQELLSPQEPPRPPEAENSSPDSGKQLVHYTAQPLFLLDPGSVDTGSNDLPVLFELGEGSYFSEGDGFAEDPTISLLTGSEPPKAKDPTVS
# Chain of ETV5 (P41161 whole entry): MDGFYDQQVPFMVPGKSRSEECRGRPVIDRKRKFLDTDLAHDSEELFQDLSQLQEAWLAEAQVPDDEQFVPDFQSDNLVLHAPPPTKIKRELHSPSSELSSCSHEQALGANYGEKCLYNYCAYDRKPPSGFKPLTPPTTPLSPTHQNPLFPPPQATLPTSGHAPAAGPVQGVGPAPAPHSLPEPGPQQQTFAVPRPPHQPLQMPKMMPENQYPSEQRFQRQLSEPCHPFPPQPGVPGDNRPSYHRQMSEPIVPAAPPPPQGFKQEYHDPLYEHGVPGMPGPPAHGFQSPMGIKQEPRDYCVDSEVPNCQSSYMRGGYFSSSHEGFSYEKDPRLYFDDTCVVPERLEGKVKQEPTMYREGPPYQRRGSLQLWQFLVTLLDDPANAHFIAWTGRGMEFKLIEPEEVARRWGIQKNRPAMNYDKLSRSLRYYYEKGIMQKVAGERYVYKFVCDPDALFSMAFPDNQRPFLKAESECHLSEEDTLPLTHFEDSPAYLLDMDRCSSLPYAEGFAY
sequence,measurement,setting,value
ATAAGC,binding signal,FEV,"1.02 fold enrichment (6-mer frequency, TF over GST control)"
same,binding signal,ETV5,"1.11 fold enrichment (6-mer frequency, TF over GST control)"
same,binding signal,HSF1,"1.67 fold enrichment (6-mer frequency, TF over GST control)"
same,binding signal,SPIC,"1.08 fold enrichment (6-mer frequency, TF over GST control)"
same,binding signal,ELF4,"1.11 fold enrichment (6-mer frequency, TF over GST control)"
same,binding signal,ETV2,"1.07 fold enrichment (6-mer frequency, TF over GST control)"
same,binding signal,ELF3,"1.12 fold enrichment (6-mer frequency, TF over GST control)"
same,binding signal,CRX,"2.4 fold enrichment (6-mer frequency, TF over GST control)"
same,binding signal,ETV1,"1.11 fold enrichment (6-mer frequency, TF over GST control)"
same,binding signal,ERF,"1.18 fold enrichment (6-mer frequency, TF over GST control)"
same,binding signal,ETV3L,"1.12 fold enrichment (6-mer frequency, TF over GST control)"
same,binding signal,ETS2,"1.08 fold enrichment (6-mer frequency, TF over GST control)"
same,binding signal,SPDEF,"1.07 fold enrichment (6-mer frequency, TF over GST control)"
same,binding signal,ETV7,"1.11 fold enrichment (6-mer frequency, TF over GST control)"
same,binding signal,ETV3,"1.11 fold enrichment (6-mer frequency, TF over GST control)"
same,binding signal,ETV6,"1.02 fold enrichment (6-mer frequency, TF over GST control)"
